M1 antag: human M1 muscarinic receptor antagonists, primary screen, CHO-K1 cells, Fluo-8 calcium fluorescence, 1536-well; CHO-K1 hM1, ACh EC80 antagonist; Muscarinic acetylcholine receptor M1 (Homo sapiens), P11229; AID 588852, 2011; 1.3% of 360,000 active; inhibition, % at 3 µM;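 active = percent inhibition above its own plate's cutoff, namely the mean of that plate's compound wells plus 3 SD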;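 note: peak over basal fluorescence ratio during 140 s after agonist addition; 0% = ACh EC80 plus DMSO and 100% = DMSO alone without agonist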
Target sequence (P11229 whole entry, looked up): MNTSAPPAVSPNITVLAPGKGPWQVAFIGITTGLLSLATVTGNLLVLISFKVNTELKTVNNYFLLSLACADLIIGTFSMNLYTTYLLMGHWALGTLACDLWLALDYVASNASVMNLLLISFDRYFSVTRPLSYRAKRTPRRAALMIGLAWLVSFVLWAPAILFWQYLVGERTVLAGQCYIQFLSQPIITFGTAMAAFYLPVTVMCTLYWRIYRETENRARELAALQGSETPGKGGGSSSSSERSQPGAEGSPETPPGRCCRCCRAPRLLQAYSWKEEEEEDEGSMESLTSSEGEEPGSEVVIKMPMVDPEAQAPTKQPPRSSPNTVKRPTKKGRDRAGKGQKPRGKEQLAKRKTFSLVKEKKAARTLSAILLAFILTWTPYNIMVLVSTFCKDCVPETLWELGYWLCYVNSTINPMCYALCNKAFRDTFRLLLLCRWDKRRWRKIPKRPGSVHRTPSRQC
M1 ag: human M1 muscarinic receptor agonists, primary screen, Fluo-8 calcium fluorescence, CHO-K1 cells, HTS; Muscarinic acetylcholine receptor M1 (Homo sapiens), P11229; CHO-K1 hM1, agonist mode; 0% DMSO, 100% acetylcholine EC100; activation, % at 3 µM; 0.33% of 360,000 active; AID 588814, 2011;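 active = activation above the run's mean compound activation plus 3 SD, cut at about 16% in these data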;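 note: peak over basal fluorescence ratio within a 140 s kinetic read after compound addition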
CHO-K1 Ca antag: M1 antagonist counterscreen hit in parental CHO-K1 cells. ATP-induced calcium, Fluo-8 fluorescence. inhibition, % at 3 µM. 0.6% of 360,000 active. AID 602250;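 active = inhibition above a per-plate cutoff, the plate's mean sample inhibition plus 3 SD, cut at about 24% in these data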;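 note: 0% = DMSO plus EC80 ATP and 100% = DMSO alone without ATP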
M1 PAM parental: nonselective calcium activators in parental CHO-K1 cells, primary screen, counter-screen for M1 PAM project, cell-based, Fluo-8 calcium fluorescence, full deck, 1536-well | 0.02% of 360,000 active | AID 602247, 2012 | ATP EC20; 0% at ATP EC20, 100% at ATP max | activation, % at 3 µM;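 active = activation above the run cutoff, the mean activation of all test compounds plus 3 SD, cut at about 40% in these data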;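 note: peak over basal fluorescence ratio in a 140 s read after ATP addition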
CHRM1 PAM: human M1 muscarinic receptor positive allosteric modulators, primary screen, CHO-K1 cells, Fluo-8 calcium fluorescence, 1536-well; activation, % at 3 µM; CHO-K1 hM1, ACh EC20; 0% = ACh EC20, 100% = maximal ACh; AID 588819, 2011; 0.088% of 360,000 active; in the data active = activation above about 19%, passing the limit was not always enough
CHO-K1 Ca ag: counter-screen for M1 agonists: effect in parental CHO-K1 cells; Fluo-8 calcium fluorescence; scaled to maximal ATP response, vehicle zero; activation, % at 3 µM; 0.48% of 360,000 active; AID 602248, 2012; in the data active = activation above about 15%;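 note: untransfected CHO-K1 host cells lacking M1 receptor as counterscreen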
Numbers without * were called inactive. Rows were chosen to be rich in hits. Some 2.3% of all compounds tested hit in one or more screens of this group.

`Cc1ccc(S(=O)(=O)CCSc2cccc(C(=O)Nc3ccccc3C(=O)O)c2)cc1` gave M1 antag 6, M1 ag -2, CHO-K1 Ca antag 0, M1 PAM parental 2, CHRM1 PAM 37* and CHO-K1 Ca ag 0.
`CCCCNc1c(-c2cccc(-c3ccc(OC)cc3)c2)nc2cc(C)ccn12` gave M1 antag 62*, M1 ag -8, CHO-K1 Ca antag 6, M1 PAM parental 4, CHRM1 PAM -29 and CHO-K1 Ca ag 5.
For CN1CCCC(OC(=O)c2ccccc2F)C1 (centres undefined) the results were M1 antag 27, M1 ag -10, CHO-K1 Ca antag -5, M1 PAM parental 0, CHRM1 PAM -14 and CHO-K1 Ca ag 1.
O=C(c1cc(COc2ccc3ncccc3c2)on1)N1CCCC1 was read as M1 antag 8, M1 ag 6, CHO-K1 Ca antag 4, M1 PAM parental -14, CHRM1 PAM 2 and CHO-K1 Ca ag 11.
For CN(C)c1ccc(C(=O)Nc2cccc(S(=O)(=O)N3CCCC3)c2)cc1 the results were M1 antag 46*, M1 ag -7, CHO-K1 Ca antag 4, M1 PAM parental 14, CHRM1 PAM -25 and CHO-K1 Ca ag 0.
CN(C)c1nccc(N(Cc2ccccc2)Cc2ccccc2)c1C#N was read as M1 antag 55*, M1 ag -5, CHO-K1 Ca antag -10, M1 PAM parental 7, CHRM1 PAM -22 and CHO-K1 Ca ag 0.
For CCOC(=O)C1CCCN(S(=O)(=O)c2ccc3c(c2)N(C)C(=O)CC(=O)N3C)C1 (centres undefined) the results were M1 antag -8, M1 ag -3, CHO-K1 Ca antag -12, M1 PAM parental 10, CHRM1 PAM 2 and CHO-K1 Ca ag 0.
For CN(C)CCCOC(=O)c1ccc(Cl)cc1Cl the results were M1 antag -4, M1 ag -6, CHO-K1 Ca antag -6, M1 PAM parental 8, CHRM1 PAM 8 and CHO-K1 Ca ag 0.
`CCCCCCCCNc1ncnc2ccccc12` gave M1 antag 29*, M1 ag -2, CHO-K1 Ca antag 39*, M1 PAM parental -6, CHRM1 PAM -11 and CHO-K1 Ca ag 11.
CC(CN(C)C)CN1c2ccccc2Sc2ccccc21 (centres undefined) was read as M1 antag 101*, M1 ag -6, CHO-K1 Ca antag 10, M1 PAM parental 0, CHRM1 PAM -28 and CHO-K1 Ca ag 1.
For NS(=O)(=O)c1ccc(CCNC(=O)CCCCCn2c(=S)[nH]c3ccc(Br)cc3c2=O)cc1 the results were M1 antag 41*, M1 ag 0, CHO-K1 Ca antag 4, M1 PAM parental 13, CHRM1 PAM -9 and CHO-K1 Ca ag 7.
`CCCCc1cc2ccccc2c(OCCN(C)C)n1` gave M1 antag 56*, M1 ag -7, CHO-K1 Ca antag -18, M1 PAM parental 19, CHRM1 PAM -28 and CHO-K1 Ca ag 3.
`OC(c1cc(-c2cccc(Cl)c2)nc2ccccc12)C1CCCCN1` (centres undefined) gave M1 antag 5, M1 ag 12, CHO-K1 Ca antag 15, M1 PAM parental 12, CHRM1 PAM 3 and CHO-K1 Ca ag 27*.
Screening COc1cc(CNCCNC(=O)c2nonc2N)ccc1OCc1ccc(Cl)nc1 returned M1 antag 0, M1 ag -11, CHO-K1 Ca antag -8, M1 PAM parental 24, CHRM1 PAM 15 and CHO-K1 Ca ag 20*.
For CC1CC(=O)Nc2ccccc2N1C(=O)CN1CCN(C=O)CC1 (centres undefined) the results were M1 antag -9, M1 ag -7, CHO-K1 Ca antag 4, M1 PAM parental 21, CHRM1 PAM 11 and CHO-K1 Ca ag 15*.
CC(C)(C#CC(O)(c1ccccc1)c1ccccc1)N1CCCCC1 was read as M1 antag 93*, M1 ag -9, CHO-K1 Ca antag -11, M1 PAM parental 21, CHRM1 PAM -29 and CHO-K1 Ca ag 1.
Screening Cc1cc(C)cc(N(C(=O)c2csnn2)C(C(=O)NC2CCCC2)c2ccccn2)c1 (centres undefined) returned M1 antag -1, M1 ag -1, CHO-K1 Ca antag -6, M1 PAM parental 9, CHRM1 PAM 7 and CHO-K1 Ca ag 1.
Cc1ccccc1OCCCc1c(C)n[nH]c1C was read as M1 antag 0, M1 ag -7, CHO-K1 Ca antag 0, M1 PAM parental 6, CHRM1 PAM -1 and CHO-K1 Ca ag 5.
Screening O=C(CCCCCN1C(=O)CCC1=O)Nc1ccc(Cl)c(C(F)(F)F)c1 returned M1 antag 11, M1 ag 0, CHO-K1 Ca antag -32, M1 PAM parental 11, CHRM1 PAM -13 and CHO-K1 Ca ag 17*.
`CC(C)N1CCC(C)(C(=O)Nc2cccc3c2CCCC3)C1` (centres undefined) gave M1 antag 4, M1 ag -6, CHO-K1 Ca antag 6, M1 PAM parental 2, CHRM1 PAM -1 and CHO-K1 Ca ag 4.
`COc1ccccc1CN(C)C(=O)c1cc(C)nc2ccccc12` gave M1 antag -4, M1 ag -2, CHO-K1 Ca antag -9, M1 PAM parental 12, CHRM1 PAM 0 and CHO-K1 Ca ag 4.
CC1CCN(c2ccc3c(c2)S(=O)(=O)c2cccc(C(=O)NCc4ccc(F)cc4)c2C3=O)CC1 was read as M1 antag -4, M1 ag -2, CHO-K1 Ca antag -12, M1 PAM parental 17, CHRM1 PAM 6 and CHO-K1 Ca ag 3.
For COc1ccc(N2CCN(CCCn3ccc(NC(=O)OCc4ccccc4)nc3=O)CC2)cc1 the results were M1 antag 7, M1 ag -11, CHO-K1 Ca antag -7, M1 PAM parental 9, CHRM1 PAM -15 and CHO-K1 Ca ag 0.
`CCOC(=O)COc1nc(-c2ccc(Cl)cc2)cc(-c2ccco2)c1C#N` gave M1 antag -3, M1 ag 2, CHO-K1 Ca antag 3, M1 PAM parental 10, CHRM1 PAM 8 and CHO-K1 Ca ag 12.
CC(NC(=O)c1cc(COc2ccc3ncccc3c2)on1)c1ccc(F)cc1 (centres undefined) was read as M1 antag 34*, M1 ag 3, CHO-K1 Ca antag 22, M1 PAM parental -24, CHRM1 PAM -12 and CHO-K1 Ca ag 13.
